Consider 4 compounds from PubChem BioAssay.

A short description of assay [1]: stimulators of nuclear beta-catenin in C2C12, primary screen, imaging, WNT3A-conditioned medium, mouse C2C12, NPC library (AID 1117326; in the data active means nuclear beta-catenin stimulation mostly above about 4.2%, no sharp cut-off; inactive means mostly below about 10%). Conditions: stronger effect = higher value.
Assay [2] can be described thus: stimulators of insulin release from INS-1E, primary screen, cell-based, 5 mM glucose, NPC library (AID 1117329;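 active means compound raises insulin release from rat beta cells at 5 mM glucose, no numeric limit stated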). Conditions: rat INS-1E insulin secretion, at 10 µM, stronger effect = higher value.
Assay [3] in a line: growth inhibition of GSK3B-pretreated HCT116 cells – cell-based, CellTiter-Glo, 0.2 to 20 µM (AID 1117336;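 active means compounds lowering colon cancer cell viability after pretreatment blocking the GSK3B kinase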). Conditions: HCT116 viability after GSK3B inhibitor, at 20 µM, stronger effect = higher value. (In general: In ATP-based viability assays light output follows the ATP content of the culture.)
Assay [4] in a line: inhibition of endothelial tube formation, primary screen, imaging, VEGF stimulated, CD31 staining, tube area, NPC library (AID 1117340). The following applies: VEGF-stimulated ADSC/ECFC co-culture, at 10 µM, stronger effect = higher value.
Assay [5] in a line: glucagon-like peptide 1 release enhancers, primary assay, NCI-H716 cell line, NPC library (AID 1117341;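 active means compound raises GLP1 secretion from the human gut endocrine cells, with no numeric limit stated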). The following applies: NCI-H716 cells, at 10 µM, stronger effect = higher value.
Assay [6] can be described thus: HCT116 colon cancer cell growth inhibition, primary screen, CellTiter-Glo luminescence, NPC library (AID 1117342;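 active means compounds that lower survival of HCT116 colon cancer cells in the luminescence readout, no numeric limit stated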). The following applies: at 20 µM (top of the series).
The nature of assay [7]: CellTiter-Glo luminescent readout of SW480 viability loss, NPC library primary (AID 1117343;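 active means compounds that lower viability of the colon cancer cells in the luminescence readout, with no numeric limit stated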). Conditions: CellTiter-Glo luminescence; at 20 µM (top of the series) unless noted.
The nature of assay [8]: decreased DLD-1 cellular survival, CellTiter-Glo luminescent readout, NPC compound collection, primary HTS (AID 1117346;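 active means compounds that lower survival of DLD-1 colon cancer cells in the luminescence readout, no cutoff given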). The following applies: DLD-1 viability, CellTiter-Glo luminescence; at 20 µM (top of the series).
A short description of assay [9]: differential killing of epithelial or mesenchymal cells, primary screen, imaging, PC-3E GFP, TEM4-18 mCherry, co-culture (AID 1345086;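 active means compounds killing one labelled cell type while sparing the other, by normalised counts and ratio limits, not self-fluorescent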;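 on all read-outs here: cells exposed to compound for 72 h before imaging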;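 on red/green cell ratio (normalised): normalised mesenchymal count divided by normalised epithelial count so high means epithelial killing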). Conditions: imaging cell counts, at 1 µM; for red/green cell ratio (normalised): actives lie on both sides, counts scaled to control wells, 1 = unselective.
The nature of assay [10]: sensitizers of A549 cells to miR-34 induction, primary screen, imaging, A549 dox-inducible miR-34, nuclei and caspase counts (AID 1347080;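 active means compounds whose cell count with miR-34 switched on is under 0.7 times the count with it off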). Conditions: A549 miR-34 inducible, Hoechst nuclei count, 48 h.
The target in assay [11] is NAD(+) hydrolase SARM1 (Homo sapiens) (UniProt Q6SZW1). Briefly: SARM1 TIR NADase inhibitors, cell lysate, NAD-Glo luminescence (AID 1508614;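 active means compound whose remaining NAD level is above about 45 nM, limit read from the data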). The following applies: SAM-TIR HEK293T lysate NADase, at 1 µM, stronger effect = higher value.
NAD(+) hydrolase SARM1 (Homo sapiens), sequence (Q6SZW1 whole entry, looked up): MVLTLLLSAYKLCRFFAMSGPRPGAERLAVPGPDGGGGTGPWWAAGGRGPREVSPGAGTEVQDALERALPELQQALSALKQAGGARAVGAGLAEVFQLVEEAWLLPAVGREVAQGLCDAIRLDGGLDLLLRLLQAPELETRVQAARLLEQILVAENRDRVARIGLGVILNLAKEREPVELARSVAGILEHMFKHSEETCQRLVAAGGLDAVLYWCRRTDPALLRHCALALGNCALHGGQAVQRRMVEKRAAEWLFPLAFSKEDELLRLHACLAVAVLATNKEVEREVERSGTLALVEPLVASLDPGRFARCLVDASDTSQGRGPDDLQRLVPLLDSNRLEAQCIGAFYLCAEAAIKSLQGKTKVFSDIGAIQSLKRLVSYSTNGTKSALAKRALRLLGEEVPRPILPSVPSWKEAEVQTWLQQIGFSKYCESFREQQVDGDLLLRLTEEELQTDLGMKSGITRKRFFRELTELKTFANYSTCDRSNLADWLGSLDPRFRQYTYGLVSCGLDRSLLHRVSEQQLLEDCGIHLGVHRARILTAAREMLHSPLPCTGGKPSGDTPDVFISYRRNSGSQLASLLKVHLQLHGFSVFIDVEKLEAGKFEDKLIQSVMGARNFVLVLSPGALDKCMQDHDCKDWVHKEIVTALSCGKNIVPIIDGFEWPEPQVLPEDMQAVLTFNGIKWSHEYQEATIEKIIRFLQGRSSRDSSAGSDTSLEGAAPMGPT
The nature of assay [12]: hESC survival regulators, cell-based (AID 493140; call rule not given here;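 further: cells exposed to compounds for four days before counting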). The following applies: human embryonic stem cell survival screen; stronger effect = higher value.
Assay [13] in a line: liver-stage malaria parasite growth inhibition, primary screen, cell-based, HepG2, luciferase luminescence, HepG2 viability (AID 624349; in the data active means parasite load remaining mostly below about 12%, no sharp cut-off; inactive means mostly above about 10%;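 further: 100% = mean of DMSO negative control wells on the same plate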). The following applies: P. berghei liver stage in HepG2, luciferase luminescence, concentration not given here; parasite load remaining: stronger effect = lower value; viability: measured here: HepG2 viability without parasites.
A short description of assay [14]: survival rescue of mitochondrial mutant cells in low glucose, primary screen, MELAS cybrids, Rieske KO mouse fibroblasts, CellTiter-Glo (AID 1508586;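 active means mean z-score across replicates of 1.96 or higher in either the MELAS or the Rieske mutant cell line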;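 further: z relative to plate mean and SD of compound and empty wells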).
[15] abbreviates: measured here: epithelial PC-3E GFP cell survival.
[16] abbreviates: measured here: mesenchymal TEM4-18 mCherry cell survival.
Where [17] appears, read: stronger effect = lower value, cell number ratio, induced over uninduced.
Setting [18] is: measured here: relative caspase fold change +Dox/-Dox.
The mark [19] stands for this setting: measured here: total cells with miR-34 induction, stronger effect = lower value.
[20] abbreviates: measured here: total cells without miR-34 induction.
[21] abbreviates: MELAS cybrid survival, CellTiter-Glo 48 h, stronger effect = higher value.
Where [22] appears, read: Rieske KO mouse fibroblast survival, CellTiter-Glo 72 h.

Molecules are shown by their SMILES. The source made the active and inactive calls.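 How the source made its calls, unless noted: active means compound that reduces growth-factor-driven endothelial tube area in a mixed cell culture, no cutoff stated; inactive means the rest.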

For orientation: viability means a read-out of living cells in per cent, often relative to untreated cells.

For the compound `CCCCOCCOCCOCc1cc2c(cc1CCC)OCO2`, the nuclear beta-catenin stimulation in [1] (at 10 µM) was 0.2% (inactive); in assay [1] (stimulation, at 2 µM), 1.7%. In addition, the insulin secretion stimulation in assay [2] is 1.3% (inactive). For the same compound, in assay [3], the viability decrease was -13.9% (inactive). The tube area decrease in [4] is -2.7% (inactive). For the same compound, in [5], the GLP1 secretion stimulation is -2.6% (inactive). For the same compound, the inhibition of viability in [6] is 24.7% (inactive). In addition, the viability decrease (inhibition) in [7] was 11.6% (inactive); in assay [8], 14.4% (inactive). The red/green cell ratio (normalised) in [9] is 0.78 (inactive). Also, the values for the normalised cell number in assay [9] (setting [15]) and in assay [9] (setting [16]) were 1.28 and 1, respectively. Also, the fold change was 0.878 (inactive) in assay [10] (setting [17]) and 0.573 in assay [10] (setting [18]). Also, the cell count was 7660 in [10] (setting [19]) and 8730 in [10] (setting [20]). The remaining NAD in assay [11] was 10 nM (inactive).
With `CCCCCCCCCCCCCCCC[N+](C)(C)CCN(Cc1ccc(OC)cc1)c1ncccn1`, the survival in assay [12] is 0.417 (inactive). Further, the parasite load remaining in [13] is 24.3% (inactive). In [13], the viability came to 77.4%. Besides, the nuclear beta-catenin stimulation in [1] (at 10 µM) is -5.4% (inactive); in [1] (stimulation, at 2 µM), 0%. The insulin secretion stimulation in assay [2] is 2.9% (inactive). Besides, in assay [3], the viability decrease was 100% (active). In addition, the tube area decrease in assay [4] is 110% (active). Besides, in [5], the GLP1 secretion stimulation was 79.6% (active). In addition, the inhibition of viability in assay [6] is 101% (active). Besides, the figures for the viability decrease (inhibition) in [7] and in [8] were 120% (active) and 103% (active), respectively. Besides, the red/green cell ratio (normalised) in assay [9] was 0.95 (inactive). For the same compound, the results for the normalised cell number in [9] (setting [15]) and in assay [9] (setting [16]) were 1.06 and 1, respectively. The fold change in [10] (setting [17]) was 0.797 (inactive); in [10] (setting [18]), 1.23. Moreover, the values for the cell count in assay [10] (setting [19]) and in assay [10] (setting [20]) were 4700 and 5900, respectively. For the same compound, the z-score in [14] (setting [21]) is -2.42 (inactive); in assay [14] (setting [22]), 1.31. In addition, the remaining NAD in assay [11] is 10 nM (inactive).
With `CC(=O)N(CC(O)CO)c1c(I)c(C(=O)NCCO)c(I)c(C(=O)NCC(O)CO)c1I` (stereo not drawn), the nuclear beta-catenin stimulation in assay [1] (at 10 µM) was 9.8% (inactive); in [1] (stimulation, at 2 µM), 0.7%. For the same compound, in assay [2], the insulin secretion stimulation was 0.3% (inactive). In assay [3], the viability decrease was -3.3% (inactive). Further, the tube area decrease in [4] was 1.4% (inactive). Moreover, the GLP1 secretion stimulation in assay [5] was 2.4% (inactive). For the same compound, the inhibition of viability in [6] was -3.1% (inactive). In addition, the viability decrease (inhibition) in [7] was -2.5% (active); in assay [8], 0.4% (inactive). Further, in assay [9], the red/green cell ratio (normalised) is 0.83 (inactive). Further, the normalised cell number in assay [9] (setting [15]) turned out to be 1.22; in assay [9] (setting [16]), 1.02. Also, the fold change is 0.937 (inactive) in [10] (setting [17]) and 0.945 in assay [10] (setting [18]). Also, the values for the cell count in assay [10] (setting [19]) and in [10] (setting [20]) were 9070 and 9680, respectively. In assay [11], the remaining NAD is 10 nM (inactive).
For the compound `CCN1C(=O)NC(c2ccccc2)C1=O` (stereo not drawn), the survival in assay [12] was 2.42 (inactive). In addition, in assay [13], the parasite load remaining is 83.9% (inactive). This compound displayed a viability in [13] of 100%. The nuclear beta-catenin stimulation in [1] (at 10 µM) is -2.4% (inactive); in [1] (stimulation, at 2 µM), -0.9%. Moreover, the insulin secretion stimulation in assay [2] is -1% (inactive). In addition, the viability decrease in assay [3] is -5.5% (inactive). Moreover, the tube area decrease in assay [4] is -23% (inactive). Also, the GLP1 secretion stimulation in [5] is 7% (inactive). In addition, the inhibition of viability in [6] was -1% (inactive). Further, the viability decrease (inhibition) in [7] is 2.2% (inactive); in assay [8], 8.6% (inactive). Further, in assay [9], the red/green cell ratio (normalised) is 0.92 (inactive). In addition, the normalised cell number in assay [9] (setting [15]) came to 1.08; in assay [9] (setting [16]), 1. In addition, the fold change in assay [10] (setting [17]) was 0.858 (inactive); in assay [10] (setting [18]), 1.11. The cell count in assay [10] (setting [19]) is 8830; in assay [10] (setting [20]), 10300. Also, the z-score in assay [14] (setting [21]) is 0.723 (inactive); in [14] (setting [22]) it was 0.79. Besides, the remaining NAD in assay [11] was 10 nM (inactive).
